The whole screen tested about 69,000 compounds, of which about 8,600 (12%) showed an effect of 50% or more. Many of the other results were omitted from the sample, so strong results are more common in it than they were.
test system: Plasmodium berghei; assay: Screen against P. berghei liver stage (PbLuc), transformed with Luciferase, at 10uM; assay type: functional, HepG2; conditions: tested at 10 uM

Row | SMILES | INHIBITION [%]
1 | Cc1nnc(N2CC[C@H]3C[C@@H](C(=O)NC4CCCC4)O[C@H]3C2)s1 | 61.4
2 | Cc1nc2sccn2c1C(=O)N1CCc2[nH]cnc2C1 | 58.3
3 | CCOc1ccc(C(=O)CC(SC2CCCCC2)C(=O)O)cc1 (stereo not given) | 16.1
4 | CN(C)c1cc(C(=O)NC2(c3cccc(F)c3)CCOCC2)ccn1 | 27.5
5 | Cc1oc(C(=O)O)cc1S(=O)(=O)Nc1ccc(Br)cc1Cl | -18.8
6 | Cc1cc(N(C)C)nc(N(C)Cc2csc(C)n2)n1 | -3.35
7 | COc1cccc([C@H]2CN(C(=O)c3nnc4n3CCCC4)C[C@@H]2N)c1 | 58.1
8 | CCc1nc(NS(=O)(=O)c2ccc(C)cc2Cl)no1 | 4.74
9 | c1cnc(N2CCC(c3nccn3CC3CC3)CC2)nc1 | 36.5
10 | COCC1COCCC12CCN(S(=O)(=O)c1cccnc1)CC2 (stereo not given) | 36.5
11 | Cc1cc(C)nc(N2CCCC(C)(c3[nH]ncc3C(=O)N(C)C)C2)n1 (stereo not given) | 53.1
12 | CCN(CC)CCn1cc(NC2CCSCC2)cn1 | -3.21
13 | Cc1nccn1C1CCCN(C(=O)c2cc(Cl)c3c(c2)OCO3)C1 (stereo not given) | -15.5
14 | CCCC1(C(=O)O)CCCN(C(=O)c2cc(Cl)ccc2F)C1 (stereo not given) | 36.5
15 | COCCn1c(=O)n(Cc2ccccc2C)c2cc(C(=O)O)ccc21 | 29
16 | O=C(c1ccccn1)N1C[C@H]2CC[C@@H](C1)N(C(=O)c1ccsc1)C2 | 20.6
17 | CN(C)C(=O)[C@@H]1CCO[C@@H]2CCN(Cc3ccc4c(c3)OCO4)C[C@@H]21 | 10.8
18 | CC(c1ccc(Br)cc1)N1CCCN(C(N)=O)CC1 (stereo not given) | 12.3
19 | CSc1cccc(CN(C)C(=O)Cn2ncc(N3CCCC3)cc2=O)c1 | 25.1
20 | Cc1cc(-c2cnn(CCNC(=O)Cc3ccccn3)c2C2CC2)on1 | 60.4
21 | CCCc1nc(CN2CCN(CC(O)c3ccccc3)CC2)no1 (stereo not given) | 34.5
22 | COc1ccc(CN2CCC=C(C(C)NC(C)=O)C2)cc1 (stereo not given) | 83.2
23 | CC(=O)N(Cc1ncc(C)o1)C1CCN(CCc2cccs2)C1 (stereo not given) | 12.7
24 | Cn1ccnc1CN1CCN(CC(O)c2ccccc2)CC1 (stereo not given) | 4.52

Row | SMILES | INHIBITION [%]
25 | Cc1nc(CN2C(=O)COC3(CCN(Cc4nccs4)CC3)C2C)cs1 (stereo not given) | 15.1
26 | CCc1c(C)sc2c1c(N)nc(=O)n2CCCN(C)C | -11.9
27 | Cc1nc(COC(=O)c2cccc3c2OCCO3)cs1 | 48.8
28 | Cc1nc(CN(C)Cc2cnc(N3CCOCC3)s2)no1 | 32.1
29 | O=C(Cc1ccc2c(c1)OCCO2)NC1CC1 | -60.4
30 | CC(C)COCC1CN(Cc2ccoc2)Cc2ncn(C)c21 (stereo not given) | 9.51
31 | Cc1nsc(N2CCN(C(=O)Nc3ccc4[nH]ccc4c3)CC2)n1 | 25.5
32 | O=C(C1CCOCC1)N1C[C@@H]2C[C@@H](c3nc(C4CC4)cs3)O[C@@H]2C1 | 31.8
33 | CC(C)C(=O)NC(Cc1cc(N(C)C)nc(C2CC2)n1)c1ccccc1 (stereo not given) | 45.9
34 | CCN1CCN(c2ccc(CNC(=O)c3cc(C)on3)cn2)CC1 | 25.6
35 | N#Cc1ccnc(N2CCC(NCCN3CCCC3)CC2)c1 | 57.3
36 | CC(C)c1noc(CN2CCN(C(=O)c3cccc(F)c3)CC2)n1 | -31.5
37 | O=C1COC2(CCN(Cc3ccoc3)CC2)CN1CCn1cccn1 | 0.804
38 | CCCN1CCCC2(CCN(Cc3cncn3C3CCCC3)C2)C1=O (stereo not given) | 21.2
39 | CCN1CCN(C(C)CNC(=O)Nc2cnn(CC)c2)CC1 (stereo not given) | 44.1
40 | Cc1csc(N2CCN(C(=O)C3(C#N)CCCC3)CC2)n1 | -9.75
41 | CC(C)n1nc(CNc2ncccn2)c2c1CN(C)CC2 | -3.77
42 | CN1CCC(c2n[nH]cc2-c2ccnc(N)c2)C1 (stereo not given) | 16.05
43 | Cc1nc(COC(=O)c2cccnc2C)no1 | 32
44 | CN1C(=O)CC(c2cnn(C)c2)C12CCN(C(=O)c1cscn1)CC2 (stereo not given) | 61.4
45 | Cc1noc(CCCC(=O)NC(C)c2ccc(Cl)s2)n1 (stereo not given) | -2.95
46 | Cc1ncsc1CNc1cc(N2CCCC2CO)ncn1 (stereo not given) | 27.4
47 | CC(C)CN1CCc2[nH]cnc2C12CCN(C(=O)c1ccccn1)CC2 | 55
48 | CN(CC(=O)NC1CC1)S(=O)(=O)c1ccc(F)cc1Cl | -26.8

Row | SMILES | INHIBITION [%]
49 | Cc1cccc(OCCCNC(=O)Cn2ccc(C)cc2=O)c1 | -12.9
50 | Cc1cc(N2CCC(N(C)C(=O)c3ccc(C#N)cc3)CC2)nc(C)n1 | 81.1
51 | COCC1CN(Cc2ccc(OC)cc2)S(=O)(=O)c2cnccc2O1 (stereo not given) | 13.9
52 | Cc1noc(C(C)C)c1C(=O)NCC(c1cccs1)N(C)C (stereo not given) | 2.3
53 | N#Cc1cccc(OCC(=O)N(Cc2ccsc2)C2CC2)c1 | 54.5
54 | O=C(NCc1nnc2n1CCC2)c1cn(-c2cccc(Br)c2)nn1 | 35.7
55 | CCN(C(=O)C(C)S(=O)(=O)Cc1nc(C)no1)c1ccccc1 (stereo not given) | 26.9
56 | CCCc1nc(C(C)(C)NC(=O)c2ccnn2C)no1 | 38.3
57 | O=C1CCC2(CCN(Cc3ccc(F)cc3)CC2)N1CCN1CCCC1 | -22.1
58 | CCc1nnc2n1CCN(C(=O)c1ccc(-c3ccco3)nc1C)C2 | 61.3
59 | Cc1nnc(C(C)N2CCc3[nH]c4ccccc4c3C2)o1 (stereo not given) | 32
60 | CC(C)SCc1cccc(NC(=O)NCCc2nnc[nH]2)c1 | 56.3
61 | Cc1nc(CN2C(=O)C[C@H]3[C@H]2CCN3CC2CCOC2)cs1 (stereo not given in full) | 56.6
62 | CC(C)C(NC(=O)Cc1ccccc1)C(=O)NCc1ccc(O)nc1 (stereo not given) | 0.991
63 | COCc1nc(C(=O)N2CCCC(n3nc(C)nc3C)C2)cs1 (stereo not given) | 26.4
64 | c1nc(C2CCCCO2)ncc1CN1CCOCC1 (stereo not given) | 0.696
65 | CCCN(CCc1ccccc1)c1ncnc2oc(C)nc12 | 25.4
66 | Cc1nc(CN2CCCC2Cn2cccn2)nc2ccccc12 (stereo not given) | 27.6
67 | O=C1C(NS(=O)(=O)c2ccc(F)cc2F)CCN1Cc1ccccc1 (stereo not given) | 2.97
68 | CCc1nc(C2CCCN2Cc2nccn2CC(F)(F)F)no1 (stereo not given) | 28.8
69 | CCC1CN(C)c2ccccc2CN1C(=O)Nc1ccccc1OC (stereo not given) | 63.5
70 | Clc1cccc(N[C@H]2CCCN[C@H]2Cc2ccccc2)c1 | 91.6

— ChEMBL document CHEMBL4513216, “Probing the Open Global Health Chemical Diversity Library for Multistage-Active Starting Points for Next-Generation Antimalarials” (ACS Infect Dis, 2020)
